Shown are actives, neighbours in structure and some others; about 2.5% of the full set was active somewhere.
WRN inhibitor = inhibitors of human WRN helicase; Potency, µM (highest dose often 114 µM), most hits filed as inhibitors; WRN helicase unwinding, fluorescent forked duplex, kinetic; hit rate 0.46% among 360,000; Q14191; note: nearly all actives have a fitted effect of over 55% in size
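Kinetic fluorescence helicase assay: unwinding of a quenched forked DNA duplex (100 nM final) with 2 mM ATP final raises red fluorescence (525/598 nm). Compounds sat 15 min at room temperature with 20 nM WRN beforehand.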
Pol beta inh-1 = DNA polymerase beta (human) inhibition. Potency, µM (doses to about 114 µM), usual class: inhibitors. P06746. Pol beta primer extension/strand displacement, fluorescence kinetic. hit rate 1.3% among 340,000
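Pol beta (10 nM) and compounds were preincubated 15 min at room temperature, then 50 nM substrate (final) started primer extension/strand displacement. Reads were taken at 0 and 10 min; concentration-response data were fitted to a four-parameter Hill equation.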
L3MBTL1 inh-1 = L3MBTL1 (human) inhibition; Q9Y468; Potency, µM (top dose mostly 57.1 µM), usual class: inhibitors; AlphaScreen L3MBTL1–H3K9me1 peptide binding; hit rate 0.66% among 230,000; note: nearly all actives have a fitted effect of over 60% in size
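L3MBTL1 (50 nM) pre-complexed 30 min with biotinylated H3(1-15)K9me1 peptide (75 nM), then compounds added for 30 min at room temperature; AlphaScreen streptavidin donor/nickel chelate acceptor beads (10 ug/mL final) read after 30 min dark incubation.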
Pol kappa inh = inhibitors of human DNA polymerase kappa; Q9UBT6; purified Pol kappa, fluorescent DNA synthesis assay, 10 min; Potency, µM (series often up to 107 µM), usual class: inhibitors; hit rate 0.53% among 400,000; AID 588579
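Kinetic fluorescence readout at 0 and 10 min followed reaction start with substrate at 50 nM final. Beforehand, enzyme (10 nM Pol kappa) stood 15 min with compound at room temperature; buffer-only wells were negative controls.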
POLI inh = DNA polymerase iota (human) inhibition. Q9UNA4. Pol iota fluorescent replication assay, 10 min. Potency, µM (titrated, usually from 115 µM), usual class: inhibitors. hit rate 1% among 390,000
Target sequence (Q9UNA4 whole entry, looked up): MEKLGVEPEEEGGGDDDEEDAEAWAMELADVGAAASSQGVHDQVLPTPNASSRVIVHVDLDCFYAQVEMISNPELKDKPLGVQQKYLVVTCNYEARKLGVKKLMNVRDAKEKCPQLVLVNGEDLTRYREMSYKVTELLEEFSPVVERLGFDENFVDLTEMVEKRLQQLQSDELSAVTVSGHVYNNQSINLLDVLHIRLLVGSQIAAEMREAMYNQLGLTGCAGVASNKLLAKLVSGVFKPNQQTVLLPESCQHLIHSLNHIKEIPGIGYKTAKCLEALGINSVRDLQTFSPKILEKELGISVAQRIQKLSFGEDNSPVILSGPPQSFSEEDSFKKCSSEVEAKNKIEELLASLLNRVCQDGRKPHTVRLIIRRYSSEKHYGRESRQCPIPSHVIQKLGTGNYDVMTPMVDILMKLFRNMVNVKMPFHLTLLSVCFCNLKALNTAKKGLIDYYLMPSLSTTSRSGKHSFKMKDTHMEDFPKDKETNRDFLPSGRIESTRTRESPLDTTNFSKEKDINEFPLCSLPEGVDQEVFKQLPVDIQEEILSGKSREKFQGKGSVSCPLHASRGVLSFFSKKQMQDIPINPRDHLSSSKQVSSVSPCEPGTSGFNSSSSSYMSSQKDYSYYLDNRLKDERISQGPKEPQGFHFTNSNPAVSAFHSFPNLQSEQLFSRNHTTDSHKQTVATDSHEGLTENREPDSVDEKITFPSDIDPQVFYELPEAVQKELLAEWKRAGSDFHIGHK
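Fluorescent replication assay read twice, at 0 min and 10 min after adding 50 nM (final) substrate. Enzyme (10 nM) and compounds were first incubated 15 min at room temperature; enzyme-free buffer wells were negative controls.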
POLH inh = inhibitors of human DNA polymerase eta; Potency, µM (doses to about 114 µM), hits mostly inhibitors; AID 588591; hit rate 1.2% among 390,000; recombinant Pol eta, fluorescent DNA replication assay; Q9Y253
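Pol eta (10 nM) was preincubated with compounds for 15 min at room temperature, after which fluorescent replication substrate (50 nM final) was added to start the reaction. Fluorescence was read kinetically at 0 and 10 min.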
Pol beta inh-2 = Validate hits inhibiting human DNA polymerase beta; Pol beta primer extension/strand displacement, fluorescence kinetic; Potency, µM, most hits filed as inhibitors; shares compounds with Pol beta inh-1; hit rate 87% among 250; calls by dose curve
Klenow counter = counter-screen for DNA polymerase beta inhibitors: Klenow fragment inhibition; Klenow exo- polymerase counter-screen, fluorescent DNA substrate; activity change, negative = inhibition, % at 57.1 µM; shares compounds with Pol beta inh-1; AID 540300; 250 tested, under 10 active
HIV RT counter = HIV-1 RT inhibition, pol beta selectivity check. 250 tested, under 10 active. activity % (negative = inhibition, positive = activation), % at 57.1 µM. shares compounds with Pol beta inh-1. HIV-1 RT polymerase activity, counter-screen
POLB valid = DNA polymerase beta inhibition, radiolabeled validation. shares compounds with Pol beta inh-1. radiolabeled primer extension gel assay, phosphorimager. inhibition, % at 10 µM. hit rate 91% among 110. AID 540325;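 active = inhibition at 10 µM of 30% or more; inconclusive = no clear call, values can overlap the other calls; inactive = inhibition at 10 µM under 30%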
L3MBTL1 inh-2 = validation of human L3MBTL1 methyl-lysine binding inhibitors; shares compounds with L3MBTL1 inh-1; L3MBTL1 methyl-lysine binding inhibition, biochemical qHTS; Potency, µM, hits mostly inhibitors; hit rate 91% among 500; note: nearly all actives have a fitted effect of over 70% in size
L3MBTL1 ctr = AlphaScreen signal inhibition, L3MBTL1 hit counter-screen; Potency, µM (titrated, usually from 57.1 µM), hits mostly inhibitors; shares compounds with L3MBTL1 inh-1; 500 tested, under 10 active; AID 602224; AlphaScreen counterscreen, signal inhibition
POLI cherry-pick = Inhibitors of human DNA polymerase iota, confirmation. shares compounds with Pol kappa inh. Pol iota primer extension, TAMRA/BHQ fluorescence. Potency, µM, actives largely listed as inhibitors. hit rate 77% among 1,500
Hits are given with their value; . = inactive; ? = inconclusive; / = no result shown; [ ] = remark or other dose. Unless noted, calls come from the whole dose curve; as a rule, active = well fitted curve in the direction sought with a large enough effect; inconclusive = small, poorly fitted or top-dose-only effect, or another doubt; inactive = no such curve, though single readings can be large; an effect the other way counts as inactive or inconclusive.

SMILES | WRN inhibitor | Pol beta inh-1 | L3MBTL1 inh-1 | Pol kappa inh | POLI inh | POLH inh | Pol beta inh-2 | Klenow counter | HIV RT counter | others
CCn1c(SCC(=O)Nc2ccc(NC(C)=O)cc2)nc2c([nH]c3ccccc32)c1=O | . | . | / | . | . | . | / | / | /
O=C(Nc1cc(Cl)cc(Cl)c1)c1ccc(Cn2c(=O)[nH]c3ccsc3c2=O)cc1 | . | 14µM | . | . | . | ? | ? | . | . | POLB valid=93
COCCCNC(=O)c1ccc(Cn2c(=O)c3ccccc3n(CC(=O)Nc3ccc(C)cc3C)c2=O)cc1 | / | . | / | . | ? | . | / | / | /
Cc1cc(C)c2cc(C#N)c(SCC(=O)NCc3ccco3)nc2c1 | . | 20µM | / | . | ? | ? | 28 | . | . | POLB valid=86
CC1(OC(=O)c2cccs2)C(=O)C=C2C=C3CCCN3C=C2C1=O (stereo not given) | ? | 14µM | / | 11µM | 4.5µM | 22µM | 28 | . | .
Cc1ccccc1NC(=O)CSc1nc2ccc(NC(=O)COc3ccccc3F)cc2s1 | / | . | / | . | . | . | / | / | /
COc1ccc2nc3sc(C(=O)Nc4cc(Cl)c(OC)cc4OC)cc3cc2c1 | / | ? | / | . | . | ? | / | / | /
Cc1ccc(NC(=O)C2c3ccccc3Oc3ccccc32)c(C)c1 | . | . | . | . | . | . | / | / | /
O=C(Nc1nc2ccc(F)cc2s1)C1CCN(S(=O)(=O)c2cc([N+](=O)[O-])ccc2Cl)CC1 | . | 8.9µM | 28µM | . | ? | ? | 28 | . | . | POLB valid=100;L3MBTL1 inh-2=6.7;L3MBTL1 ctr=?
NS(=O)(=O)c1ccc(-c2ccc(C=O)o2)cc1 | . | . | . | . | . | . | / | / | /
CC(C(=O)Nc1ccccn1)c1ccccc1 (stereo not given) | . | ? | . | . | . | . | / | / | /
CCOC(=O)c1c(NC(=O)Cn2cnc3scc(-c4ccc(C)cc4)c3c2=O)sc(C)c1C | . | . | . | . | . | . | / | / | /
NC(=O)c1c(NC(=O)CSc2nnc(-c3ccco3)n2-c2ccccc2)sc2c1CCC2 | . | 4.5µM | 10µM | ? | ? | 10µM | 13 | . | .
Cc1nnc(N/N=C/c2ccc(-c3ccc(Br)cc3)o2)n1N | . | ? | . | . | ? | . | / | / | /
CCOc1cc(/C=C(\C#N)C(=O)Nc2cccc(C(=O)O)c2)ccc1OCc1ccc(Br)cc1 | .[11.6 µM] | 10µM | / | . | 7.1µM | ? | 3.5 | . | . | POLI cherry-pick=7.5
COc1ccc(NS(=O)(=O)c2ccc(O)c(NC(=O)c3ccc(S(=O)(=O)N4CCCCCC4)cc3)c2)cc1 | .[11.6 µM] | 13µM | . | . | ? | ? | 35 | . | .
CCN(C(=O)COC(=O)c1cc(=O)[nH]c2ccccc12)C1CCS(=O)(=O)C1 (stereo not given) | . | . | / | . | . | . | / | / | /
Cc1nn(-c2cccc(Cl)c2)c2nc(-c3ccco3)cc(C(=O)O)c12 | ? | 14µM | / | . | ? | 18µM | ? | . | .
Cc1cc2oc(=O)cc(-c3cc4ccccc4o3)c2cc1O | . | 0.25µM | / | ? | . | ? | 16 | . | .
O=C(OCc1ccc([N+](=O)[O-])cc1)c1cnc(Cl)c(Cl)c1 | . | . | / | . | . | . | / | / | /
CN(Cc1cnn(-c2ccccc2)c1)C(=O)C1CCC(=O)N(C2CC2)C1 (stereo not given) | . | . | / | . | . | . | / | / | /
Cc1ccc(NC(=O)C2CCN(S(=O)(=O)c3cc([N+](=O)[O-])ccc3Cl)CC2)nc1 | .[11.6 µM] | / | . | ? | ? | ? | / | / | /
N#CC1=C(N)N2C(=C(C#N)C1c1ccc(Br)cc1)Nc1ccccc12 (stereo not given) | .[11.6 µM] | 13µM | . | . | ? | 56µM | 16 | . | . | POLI cherry-pick=?
Cn1c(SCC(=O)Nc2ccc3nc(SCC(=O)N4CCCC4)sc3c2)nnc1-c1ccccc1 | ? | 7.1µM | ? | 79µM | ? | 14µM | 13 | . | . | POLI cherry-pick=75
Oc1c(Br)cc(/C=N/n2c(-c3ccccc3)n[nH]c2=S)cc1Br | ? | . | . | . | . | . | / | / | /
SMILES | WRN inhibitor | Pol beta inh-1 | L3MBTL1 inh-1 | Pol kappa inh | POLI inh | POLH inh | Pol beta inh-2 | Klenow counter | HIV RT counter | others
Cc1ccc(S(=O)(=O)N2CCCC2C(=O)OCc2ccco2)cc1 (stereo not given) | ? | 20µM | / | . | 25µM | 32µM | 32 | . | . | POLB valid=51
Cc1ccc(S(=O)(=O)Nc2ccc3ccccc3c2[N+](=O)[O-])cc1 | . | / | / | . | . | . | / | / | /
COc1ccccc1NCC(=O)c1ccc(C)c(C)c1 | . | . | .[2.29 µM] | . | . | . | / | / | /
O=C(O)c1ccccc1-c1nc2ccccc2n1-c1ccccc1 | . | . | . | . | . | . | / | / | /
Nc1nc(SCc2ccc(Cl)cc2Cl)nc2nc3c(cc12)CCCC3 | ? | 10µM | . | . | 79µM | ? | 35 | . | . | POLI cherry-pick=34
COc1ccc(NC(=O)C2CCN(S(=O)(=O)c3ccc4c(c3)CCCC(=O)N4)CC2)cc1Cl | / | . | / | . | . | . | / | / | /
CO/N=C/C(=N\Nc1ccc(OC)cc1)C(=O)c1ccc(OC)cc1 | . | . | / | . | . | . | / | / | /
COc1cccc(C(=O)Nc2ccc3c(c2)C(=O)c2ccccc2C3=O)c1 | ? | 10µM | . | . | ? | ? | 14 | ? | . | POLI cherry-pick=?
CC(NC(=O)C(=O)Nc1c2c(nn1-c1ccc(F)cc1)CSC2)c1ccccc1 (stereo not given) | / | ? | / | . | ? | . | / | / | /
Cc1c2cnn(CC(=O)Nc3c(F)c(F)cc(F)c3F)c(=O)c2c(C)n1Cc1ccc(F)cc1 | / | 8.9µM | . | / | / | / | 25 | . | . | POLB valid=100
